Screening results (PubChem BioAssay)
ALOX12 inh – Primary qHTS assay for inhibitors of human arachidonate 12S-lipoxygenase (ALOX12): Round 2; Polyunsaturated fatty acid lipoxygenase ALOX12 (Homo sapiens), P18054; purified 12hLO, xylenol orange hydroperoxide absorbance; Potency, µM (series often up to 108 µM), most hits filed as inhibitors; 580,000 tested, 1.1% active
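Hydroperoxide product was detected by ferrous iron/xylenol orange as the 573 to 405 nm absorbance ratio. Arachidonic acid at 40 uM (final) was turned over for 30 min at room temperature by 150 nM human 12hLO, pH 7.0 Hepes buffer, after 15 min compound preincubation.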
BAZ2B block – qHTS Assay for Inhibitors of BAZ2B; Potency, µM (top dose mostly 114 µM), usual class: inhibitors; 360,000 tested, 4.4% active; AID 504333, 2011; AlphaScreen BAZ2B-H3K14Ac peptide displacement; Bromodomain adjacent to zinc finger domain protein 2B (Homo sapiens), Q9UIF8; also: nearly all actives have a fitted effect of over 60% in size
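AlphaScreen displacement: compounds (up to 110uM) incubated 30 min at room temperature with a preformed 50 nM BAZ2B/50 nM biotinylated H3K14Ac peptide complex in PBS pH 7.4 with Tween-20. Donor and acceptor beads at 10 ug/mL final added, 20 min light-protected before reading.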
HP1b chromo inh – HTS for Inhibitors of HP1-beta Chromodomain Interactions with Methylated Histone Tails; Potency, µM (series often up to 114 µM), actives largely listed as inhibitors; AlphaScreen HP1-beta / biotin-H3K9me3 peptide binding; 390,000 tested, 0.56% active; AID 540317, 2011; Chromobox protein homolog 1 (Homo sapiens), P83916; also: nearly all actives have a fitted effect of over 70% in size
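HP1-beta protein (50 nM final) preincubated 30 min at room temperature with biotinylated H3(1-18)K9me3 peptide (50 nM) in PBS pH 7.4, 0.01% Tween-20, then compound added for 30 min. AlphaScreen streptavidin donor/nickel chelate acceptor beads (10 ug/mL final), 30 min dark, luminescence read.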
G9a inh – qHTS Assay for Inhibitors of Histone Lysine Methyltransferase G9a | Potency, µM (titrated, usually from 102 µM), hits mostly inhibitors | G9a H3K9 monomethylation, AlphaScreen, 2 h | Histone-lysine N-methyltransferase EHMT2 (Homo sapiens), Q96KQ7 | 350,000 tested, 8.8% active; also: nearly all actives have a fitted effect of over 75% in size
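Step 1: enzyme (final 20 nM) with compound, 15 min RT. Step 2: substrate peptide 500 nM and SAM 20 uM, 2 h RT. Step 3: anti-H3K9me1 antibody and AlphaScreen beads, 10 min, then plate read.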
PLK1 PBD inh – qHTS for Inhibitors of PLK1-PDB (polo-like kinase 1 - polo-box domain): Primary Screen. Serine/threonine-protein kinase PLK1 (Homo sapiens), P53350. Plk1 PBD binding of FITC phosphopeptide, fluorescence polarization. Potency, µM, hits mostly inhibitors. 360,000 tested, 2.8% active. AID 720504, 2013; also: series mostly up to about 57 µM; nearly all actives have a fitted effect of over 65% in size
JMJD2A Tudor – qHTS Assay for Inhibitors of JMJD2A-Tudor Domain. AID 504339, 2011. 390,000 tested, 4.4% active. Potency, µM (series often up to 114 µM), hits mostly inhibitors. AlphaScreen JMJD2A-Tudor / H3K4me3 peptide binding; also: nearly all actives have a fitted effect of over 50% in size
Of the large screens only hits and unclear results are named; the others gave an inactive call. Sampled rows, rich in hits. Any-hit rate of the full collection: about 9%. Calls follow the shape of the dose curve; as a rule, active = well fitted curve in the direction sought with a large enough effect; inconclusive = small, poorly fitted or top-dose-only effect, or another doubt; inactive = no such curve, though single readings can be large; an effect the other way counts as inactive or inconclusive.

O=C(CSc1nn(-c2ccccc2)c(=S)s1)Nn1cnnc1	none
COCCn1nnnc1C(c1ccc2ncccc2c1)N1CCN(c2ccccc2F)CC1 (configuration not stated)	ALOX12 inh inconclusive, BAZ2B block 50µM, G9a inh 8.9µM
Cc1cccc(-n2c(SCC(=O)N3CC(=O)Nc4ccccc43)nc3ccccc3c2=O)c1C	ALOX12 inh inconclusive, G9a inh 44.7µM
O=C1C(c2ccccc2)=C(c2ccccc2)c2ccccc21	none (no result: BAZ2B block, HP1b chromo inh, G9a inh, PLK1 PBD inh, JMJD2A Tudor)
CN1CCc2nc3sc(C(=O)c4ccc(F)cc4)c(N)c3cc2C1	ALOX12 inh inconclusive, G9a inh inconclusive, JMJD2A Tudor inconclusive (no result: PLK1 PBD inh)
Cc1nnc(NC(=O)CSc2nc3c([nH]c4ccccc43)c(=O)n2-c2ccc(Cl)cc2)s1	none (no result: PLK1 PBD inh)
O=C(N/N=C/C(Br)=C/c1ccccc1)C(O)c1ccccc1 (configuration not stated)	none
CCCn1c(=O)c2ccccc2n2c(SCCOc3ccc(C)cc3)nnc12	G9a inh inconclusive, JMJD2A Tudor 28µM
CCOC(=O)c1c(CSc2ccc(C)cc2)n(C)c2cc(Br)c(O)c(CN(C)C)c12	ALOX12 inh inconclusive, BAZ2B block 45µM, HP1b chromo inh inconclusive, G9a inh 8.9µM, JMJD2A Tudor 32µM
CNC(=O)[C@@H]1C[C@H](Oc2ccccc2)CN1C(=O)CCc1nc(-c2ccccc2)no1	none (no result: BAZ2B block, HP1b chromo inh, G9a inh, PLK1 PBD inh, JMJD2A Tudor)
O=S1(=O)[C@H]2C[C@@H]3C=C[C@@]2(CN1Cc1ccc(Cl)cc1)O3	none
Cc1cccc(C(=O)Nc2ccc(C3(C(=O)NCCC(C)C)CCCCC3)cc2)c1	ALOX12 inh 7.9µM (no result: BAZ2B block, HP1b chromo inh, G9a inh, PLK1 PBD inh, JMJD2A Tudor)
CC(=O)c1cc(CN2CCN(CCC(C)C)C(CCO)C2)cs1 (configuration not stated)	PLK1 PBD inh 21µM (no result: G9a inh)
N#Cc1ccc(OCC(=O)OCCCOC(=O)COc2ccc(C#N)cc2)cc1	G9a inh inconclusive
COc1ccc(Cl)cc1C(=O)N1CCN(Cc2ccc3c(c2)OCO3)CC1	none (no result: G9a inh)
CCn1c(CNC(=O)c2ccc(OC)cc2)nnc1SCC(=O)c1ccc(Br)cc1	none (no result: BAZ2B block, HP1b chromo inh, G9a inh, PLK1 PBD inh, JMJD2A Tudor)
Cc1[nH]n(-c2ccccc2)c(=O)c1C(c1ccc(C(=O)O)cc1)c1c(C)[nH]n(-c2ccccc2)c1=O	PLK1 PBD inh 8.4µM
Cn1c(SCC(=O)O)nnc1-c1cccc(NC(=O)c2cccc3ccccc23)c1	G9a inh 32µM
COC(=O)[C@H]1C[C@@]2(O)CN(S(=O)(=O)c3ccc(C)cc3)C[C@@]2(OC(=O)NCC2CCCCC2)C[C@H]1C(=O)OC	none (no result: BAZ2B block, HP1b chromo inh, G9a inh, JMJD2A Tudor)
C=CCC1Cc2ccccc2C(CC=C)N1 (configuration not stated)	none (no result: BAZ2B block, HP1b chromo inh, G9a inh, PLK1 PBD inh, JMJD2A Tudor)
CC(C)c1noc(-c2cccn3c(CNC(=O)CCCc4ccccc4)nnc23)n1	none (no result: BAZ2B block, HP1b chromo inh, G9a inh, PLK1 PBD inh, JMJD2A Tudor)
COc1ccc2c(c1)OC[C@H]1[C@H]2N2C(=O)CN(Cc3ccco3)C(=O)[C@@]2(C)[C@H]1c1ccccc1	ALOX12 inh 7.08µM
Nn1c(Cc2ccccc2F)n[nH]c1=S	G9a inh 20µM, JMJD2A Tudor 3.2µM
CCn1ncc(/C=N\NC(=O)c2ccc3c(c2)c(C)c(C)n3Cc2ccccc2)c1C	BAZ2B block inconclusive, JMJD2A Tudor inconclusive
Cc1ccc(C2(C)NC(=O)N(CC(=O)Nc3nc(-c4ccccn4)cs3)C2=O)cc1 (configuration not stated)	ALOX12 inh inconclusive, BAZ2B block 79µM, HP1b chromo inh 32µM, PLK1 PBD inh 4.2µM, JMJD2A Tudor 40µM
Cc1ccc(S(=O)(=O)CCc2nnc(NC(=O)c3ccccn3)s2)cc1	BAZ2B block 3.2µM, JMJD2A Tudor 11µM (no result: ALOX12 inh)
N#C/C(=C/c1ccc(-c2ccc(C(=O)O)c(Cl)c2)o1)C(=O)NCC1CCCO1 (configuration not stated)	ALOX12 inh inconclusive, BAZ2B block 56.2µM, G9a inh inconclusive
Cc1onc(-c2cccc(Cl)c2Cl)c1C(=O)O/N=C(\N)c1ccc([N+](=O)[O-])o1	BAZ2B block inconclusive, G9a inh 35µM, JMJD2A Tudor inconclusive
